# Reference: article PMC7862700, “An all-to-all approach to the identification of sequence-specific readers for epigenetic DNA modifications on cytosine”
# How the values were obtained:
# Assay in all cases: DAPPL (digital affinity profiling via proximity ligation, sequencing); 10 mM Tris-HCl pH 7.5, 50 mM NaCl, 1 mM DTT, 4% glycerol, room temperature, 30 min; GST-TFs on glutathione beads, 16-mer random dsDNA library, 0.1% formaldehyde crosslink after washing; high values mean tight binding
# Settings in all cases: protein: recombinant; tags: N-terminal GST; dsDNA, one strand shown
# FLI1 = biological target: T1, FLI1 (Homo sapiens, UniProt Q01543 1-452)
# T1 sequence: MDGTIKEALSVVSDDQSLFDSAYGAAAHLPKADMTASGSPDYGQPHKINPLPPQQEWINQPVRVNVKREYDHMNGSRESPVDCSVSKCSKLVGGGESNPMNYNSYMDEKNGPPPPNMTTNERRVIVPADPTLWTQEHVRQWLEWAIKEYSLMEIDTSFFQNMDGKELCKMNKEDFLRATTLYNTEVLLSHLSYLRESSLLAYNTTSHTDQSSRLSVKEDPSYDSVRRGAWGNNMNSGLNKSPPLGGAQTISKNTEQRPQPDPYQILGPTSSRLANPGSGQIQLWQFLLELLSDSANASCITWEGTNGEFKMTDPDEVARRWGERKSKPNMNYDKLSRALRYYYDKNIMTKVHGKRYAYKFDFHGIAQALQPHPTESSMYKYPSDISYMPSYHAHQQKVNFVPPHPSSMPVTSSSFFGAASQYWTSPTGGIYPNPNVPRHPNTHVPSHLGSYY
# Outline: (§1)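 Pools were built from human transcription factors expressed in yeast as GST fusions, captured on glutathione beads and DNA-barcoded, along with a tag-only sample. Incubation with 200 nmole of a 16-mer random double-stranded DNA library lasted 30 min at room temperature in Tris/NaCl/DTT/glycerol buffer, and was followed by washing, 0.1% formaldehyde crosslinking, proximity ligation, PCR amplification and Illumina NextSeq500 sequencing. Binding signal is the quotient of each hexamer's read frequency for a factor and its frequency for the tag-only sample.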
# ELK1 = biological target: T2, ELK1 (Homo sapiens, UniProt P19419 1-428)
# T2 sequence: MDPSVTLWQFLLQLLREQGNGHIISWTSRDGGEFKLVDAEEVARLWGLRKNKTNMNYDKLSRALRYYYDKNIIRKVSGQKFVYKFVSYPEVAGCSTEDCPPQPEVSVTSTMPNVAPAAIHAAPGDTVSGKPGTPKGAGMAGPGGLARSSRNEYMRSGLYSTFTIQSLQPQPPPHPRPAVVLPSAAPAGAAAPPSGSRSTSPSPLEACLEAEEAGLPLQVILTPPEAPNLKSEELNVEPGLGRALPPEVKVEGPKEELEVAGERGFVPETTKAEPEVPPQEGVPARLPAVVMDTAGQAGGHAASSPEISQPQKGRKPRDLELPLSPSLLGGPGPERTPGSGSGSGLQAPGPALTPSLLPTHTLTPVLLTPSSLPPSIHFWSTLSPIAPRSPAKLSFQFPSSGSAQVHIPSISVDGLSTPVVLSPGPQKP
# Outline: as §1
# GABPA = biological target: T3, GABPA (Homo sapiens, UniProt Q06546 1-454)
# T3 sequence: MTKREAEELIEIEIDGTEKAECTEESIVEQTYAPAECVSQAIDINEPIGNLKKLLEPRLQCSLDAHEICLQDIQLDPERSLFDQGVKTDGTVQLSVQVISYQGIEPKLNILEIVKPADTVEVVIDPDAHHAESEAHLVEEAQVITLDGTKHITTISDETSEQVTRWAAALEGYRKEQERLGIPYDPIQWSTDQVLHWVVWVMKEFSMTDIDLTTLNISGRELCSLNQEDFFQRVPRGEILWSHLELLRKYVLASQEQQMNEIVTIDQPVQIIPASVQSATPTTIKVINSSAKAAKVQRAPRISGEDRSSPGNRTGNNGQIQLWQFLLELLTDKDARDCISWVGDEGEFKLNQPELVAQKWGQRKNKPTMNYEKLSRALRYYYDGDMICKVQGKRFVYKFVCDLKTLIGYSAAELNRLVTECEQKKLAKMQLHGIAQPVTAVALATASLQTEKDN
# Outline: as §1
# ERG = biological target: T4, ERG (Homo sapiens, UniProt P11308 1-479)
# T4 sequence: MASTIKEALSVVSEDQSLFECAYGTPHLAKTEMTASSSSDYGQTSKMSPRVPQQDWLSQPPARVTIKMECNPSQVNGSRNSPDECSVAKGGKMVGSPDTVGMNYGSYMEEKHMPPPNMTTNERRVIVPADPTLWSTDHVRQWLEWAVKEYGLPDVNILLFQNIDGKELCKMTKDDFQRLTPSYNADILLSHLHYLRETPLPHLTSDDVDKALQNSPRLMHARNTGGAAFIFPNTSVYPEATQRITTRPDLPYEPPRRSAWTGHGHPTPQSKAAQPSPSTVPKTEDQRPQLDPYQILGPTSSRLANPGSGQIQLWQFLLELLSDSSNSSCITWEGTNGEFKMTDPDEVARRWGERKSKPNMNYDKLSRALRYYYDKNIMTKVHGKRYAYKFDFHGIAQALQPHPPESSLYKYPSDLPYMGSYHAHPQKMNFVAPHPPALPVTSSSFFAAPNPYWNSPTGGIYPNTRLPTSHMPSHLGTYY
# Outline: as §1
# ELF1 = ELF1 (Homo sapiens, UniProt P32519 1-619)
# ELF1, sequence (P32519 whole entry): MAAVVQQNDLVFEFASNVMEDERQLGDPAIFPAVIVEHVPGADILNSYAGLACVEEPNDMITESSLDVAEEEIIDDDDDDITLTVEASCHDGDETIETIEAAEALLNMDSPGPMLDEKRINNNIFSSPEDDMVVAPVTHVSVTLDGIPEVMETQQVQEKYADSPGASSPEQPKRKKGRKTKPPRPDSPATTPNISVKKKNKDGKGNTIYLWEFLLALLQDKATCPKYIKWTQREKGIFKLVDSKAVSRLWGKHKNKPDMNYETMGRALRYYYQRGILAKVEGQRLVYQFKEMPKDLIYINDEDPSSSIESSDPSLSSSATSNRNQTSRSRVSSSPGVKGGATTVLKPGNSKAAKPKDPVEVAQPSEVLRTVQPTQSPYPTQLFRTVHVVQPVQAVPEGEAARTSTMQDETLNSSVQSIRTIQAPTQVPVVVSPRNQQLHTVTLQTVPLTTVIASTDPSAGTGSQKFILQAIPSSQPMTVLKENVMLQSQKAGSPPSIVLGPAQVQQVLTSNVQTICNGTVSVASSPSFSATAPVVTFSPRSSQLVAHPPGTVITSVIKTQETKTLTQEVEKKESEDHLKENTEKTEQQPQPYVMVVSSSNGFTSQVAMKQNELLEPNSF
# Outline: as §1
# EHF = biological target: T5, EHF (Homo sapiens, UniProt Q9NZC4 1-300)
# T5 sequence: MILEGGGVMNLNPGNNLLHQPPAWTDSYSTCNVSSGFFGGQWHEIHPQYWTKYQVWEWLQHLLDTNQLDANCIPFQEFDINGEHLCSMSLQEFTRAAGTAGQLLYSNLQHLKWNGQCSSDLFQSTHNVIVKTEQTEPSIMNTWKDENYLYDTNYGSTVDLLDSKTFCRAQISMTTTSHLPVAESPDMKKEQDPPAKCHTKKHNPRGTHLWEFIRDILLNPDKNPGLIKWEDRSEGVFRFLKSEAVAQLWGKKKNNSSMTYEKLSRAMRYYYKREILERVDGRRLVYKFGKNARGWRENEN
# Outline: as §1
# SPI1 = SPI1 (Homo sapiens, UniProt P17947 1-270)
# Outline: as §1
# SPIB = SPIB (Homo sapiens, UniProt Q01892 1-262)
# SPIB, sequence (Q01892 whole entry): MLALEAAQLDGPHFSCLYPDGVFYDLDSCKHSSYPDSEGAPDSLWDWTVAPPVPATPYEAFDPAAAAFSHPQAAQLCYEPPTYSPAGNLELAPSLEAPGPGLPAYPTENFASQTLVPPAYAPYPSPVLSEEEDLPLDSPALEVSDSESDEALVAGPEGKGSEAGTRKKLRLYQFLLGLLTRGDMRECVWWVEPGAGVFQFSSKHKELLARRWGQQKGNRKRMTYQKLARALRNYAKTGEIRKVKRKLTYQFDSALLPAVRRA
# Outline: as §1
# ELK3 = biological target: T6, ELK3 (Homo sapiens, UniProt P41970 1-407)
# T6 sequence: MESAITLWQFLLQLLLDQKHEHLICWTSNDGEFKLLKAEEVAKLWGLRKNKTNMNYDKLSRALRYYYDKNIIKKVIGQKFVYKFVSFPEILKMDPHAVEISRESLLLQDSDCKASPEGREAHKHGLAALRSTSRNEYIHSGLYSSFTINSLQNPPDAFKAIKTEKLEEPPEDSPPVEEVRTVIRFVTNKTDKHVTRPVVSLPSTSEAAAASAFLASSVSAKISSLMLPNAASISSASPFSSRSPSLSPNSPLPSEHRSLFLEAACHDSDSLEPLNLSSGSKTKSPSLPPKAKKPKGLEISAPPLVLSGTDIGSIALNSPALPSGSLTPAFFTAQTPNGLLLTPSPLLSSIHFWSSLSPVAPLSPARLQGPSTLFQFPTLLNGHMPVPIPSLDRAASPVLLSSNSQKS
# Outline: as §1
# ETV5 = ETV5 (Homo sapiens, UniProt P41161 1-510)
# ETV5, sequence (P41161 whole entry): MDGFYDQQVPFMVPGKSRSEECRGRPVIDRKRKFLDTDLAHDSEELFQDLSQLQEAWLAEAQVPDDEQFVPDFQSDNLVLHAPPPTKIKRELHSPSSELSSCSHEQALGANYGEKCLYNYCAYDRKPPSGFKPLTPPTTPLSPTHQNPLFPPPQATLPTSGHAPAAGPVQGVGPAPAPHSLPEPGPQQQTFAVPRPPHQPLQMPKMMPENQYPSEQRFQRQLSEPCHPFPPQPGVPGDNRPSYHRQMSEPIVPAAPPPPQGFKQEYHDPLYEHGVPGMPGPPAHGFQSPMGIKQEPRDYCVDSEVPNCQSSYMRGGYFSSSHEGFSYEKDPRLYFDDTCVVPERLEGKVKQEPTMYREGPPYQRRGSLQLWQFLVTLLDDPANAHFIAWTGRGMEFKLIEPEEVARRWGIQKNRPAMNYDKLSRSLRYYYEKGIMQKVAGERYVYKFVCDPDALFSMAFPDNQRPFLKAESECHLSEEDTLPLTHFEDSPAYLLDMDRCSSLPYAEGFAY
# Outline: as §1
sequence,measurement,setting,value
CGATGT,binding signal,FLI1,"1.1 fold enrichment (6-mer frequency, TF over GST control)"
same,binding signal,ELK1,"1.07 fold enrichment (6-mer frequency, TF over GST control)"
same,binding signal,GABPA,"1.08 fold enrichment (6-mer frequency, TF over GST control)"
same,binding signal,ERG,"1.08 fold enrichment (6-mer frequency, TF over GST control)"
same,binding signal,ELF1,"1.03 fold enrichment (6-mer frequency, TF over GST control)"
same,binding signal,EHF,"1.11 fold enrichment (6-mer frequency, TF over GST control)"
same,binding signal,SPI1,"1.15 fold enrichment (6-mer frequency, TF over GST control)"
same,binding signal,SPIB,"1.08 fold enrichment (6-mer frequency, TF over GST control)"
same,binding signal,ELK3,"1.04 fold enrichment (6-mer frequency, TF over GST control)"
same,binding signal,ETV5,"1.1 fold enrichment (6-mer frequency, TF over GST control)"
